The results in this text go back to publication PMC12864922, “TDP-43 directly inhibits mRNA accumulation in neurites through modulation of mRNA stability”.

In all, about 9,900 sequences were measured (“r (bound/input frequency ratio)”: median about 0.7, highest 2% from about 6.5 on). This excerpt belongs to a sample that is enriched for the highest values.

B1: ENSMUSG00000031028.491|Tub (ssRNA)
RNA: GGGAGUUCUACAGUCCGACGAUCGCUUCGAUAUCCGCAUGCUACACCCUUUUAAAUGAACAUGGGGUGGUGAUGGUGCCUUAACAAUCUUGACACUAAGGUGAAGCAAGCAAGUAAGGUGUGUGCCUCUGGGAAGACAGGAGUCGGAAGCCAAGGUGUGUGGCAACAGUCUGGAAGAGAGCUUUUGGUAAUCAUACCGUCUUCAGUGACAAGGCAACAAUGCUGUAAAGUGGGUUUGUUUGGUUUUGUUUUUUCUUUCUCUUUUAUGGAAAUGGCAGGUCUAUUUGCCUCAAACGUUAUGUAGCUCUUGCGGUCGCACUAGUGUGGAAUUCUCGGGUGUCAAGG
B2: ENSMUSG00000028439.153|Fam219a (ssRNA)
RNA: GGGAGUUCUACAGUCCGACGAUCGCUUCGAUAUCCGCAUGCUACUGUGCCCCAUUGCCAUUUCACCCUAGCUCAAAGUCCAGGAGCCAGGCUUCCAGAAAGGCUCUUCAAGAGCAAGCUUAAGGAAAUACAGUGAGCCAAGUGGCUGUAUGAUAUGGUAUGGUAUGGUAUGGUAUGGUAUGGUAUGGUAUGCACAUGUGUGUGCAUGUGUGUGUGCCUGUGUGUGUGCGUGUGCGUGUGUGUAUGUGUGUGCGUGUGUGUGUGUGUGUGUUGUACCCGAGUGUGUGUUGAGCCUAUCUGUCCACUCUUGCGGUCGCACUAGUGUGGAAUUCUCGGGUGUCAAGG
B3: ENSMUSG00000028439.154|Fam219a (ssRNA)
RNA: GGGAGUUCUACAGUCCGACGAUCGCUUCGAUAUCCGCAUGCUACCCAUUGCCAUUUCACCCUAGCUCAAAGUCCAGGAGCCAGGCUUCCAGAAAGGCUCUUCAAGAGCAAGCUUAAGGAAAUACAGUGAGCCAAGUGGCUGUAUGAUAUGGUAUGGUAUGGUAUGGUAUGGUAUGGUAUGGUAUGCACAUGUGUGUGCAUGUGUGUGUGCCUGUGUGUGUGCGUGUGCGUGUGUGUAUGUGUGUGCGUGUGUGUGUGUGUGUGUUGUACCCGAGUGUGUGUUGAGCCUAUCUGUCCAGGGAACCUCUUGCGGUCGCACUAGUGUGGAAUUCUCGGGUGUCAAGG
B4: ENSMUSG00000028439.155|Fam219a (ssRNA)
RNA: GGGAGUUCUACAGUCCGACGAUCGCUUCGAUAUCCGCAUGCUAGCCAUUUCACCCUAGCUCAAAGUCCAGGAGCCAGGCUUCCAGAAAGGCUCUUCAAGAGCAAGCUUAAGGAAAUACAGUGAGCCAAGUGGCUGUAUGAUAUGGUAUGGUAUGGUAUGGUAUGGUAUGGUAUGGUAUGCACAUGUGUGUGCAUGUGUGUGUGCCUGUGUGUGUGCGUGUGCGUGUGUGUAUGUGUGUGCGUGUGUGUGUGUGUGUGUUGUACCCGAGUGUGUGUUGAGCCUAUCUGUCCAGGGAACCAGAUUCUCUUGCGGUCGCACUAGUGUGGAAUUCUCGGGUGUCAAGG

Chain of TDP-43 (Q13148 whole entry): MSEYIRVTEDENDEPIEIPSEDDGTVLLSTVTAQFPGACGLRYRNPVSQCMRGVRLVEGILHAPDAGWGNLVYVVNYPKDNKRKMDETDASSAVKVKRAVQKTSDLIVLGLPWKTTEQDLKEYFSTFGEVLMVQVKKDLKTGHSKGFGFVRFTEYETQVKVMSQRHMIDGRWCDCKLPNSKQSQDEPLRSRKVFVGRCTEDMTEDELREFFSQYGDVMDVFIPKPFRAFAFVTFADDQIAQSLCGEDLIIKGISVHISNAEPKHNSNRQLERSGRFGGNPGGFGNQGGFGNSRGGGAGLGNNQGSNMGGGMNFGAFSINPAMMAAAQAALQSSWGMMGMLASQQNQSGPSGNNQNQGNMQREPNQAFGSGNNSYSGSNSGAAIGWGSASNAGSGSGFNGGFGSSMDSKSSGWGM

The assay has as its target TDP-43 (Homo sapiens, UniProt Q13148 1-414). Description: RNA Bind-n-Seq with designed 260-mer pool; 25 mM Tris-HCl, 150 mM KCl, 3 mM MgCl2, BSA (printed 500 mg/mL), 20 units/mL SUPERase IN; pH not stated; 500 nM RNA pool, 1 h, 4 C; TDP-43 5, 50, 500 nM; high values mean tight binding. Conditions: protein: recombinant; tags: SBP (GST cleaved off with PreScission; pGEX-GST-SBP). A digest of the protocol: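 Recombinant SBP-tagged TDP-43 at 5, 50 or 500 nM was captured on streptavidin beads, then incubated 1 h at 4 °C with 500 nM of an in vitro-transcribed 260-nt 3′ UTR oligo pool in 25 mM Tris-HCl, 150 mM KCl, 3 mM MgCl2, BSA and SUPERase IN. Bound RNA was washed, eluted with biotin, reverse transcribed, PCR-amplified and sequenced. Binding is R, each oligo's mapped-read-normalized abundance in the bound sample divided by its abundance in input. Duplicates used two independent protein batches.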
Turning to B1, the binding signal was 1.97 R (bound/input frequency ratio).
For B2, the binding signal is 6.09 R (bound/input frequency ratio).
Consider B3, for which the binding signal was 7.96 R (bound/input frequency ratio).
Turning to B4, the binding signal was 7.8 R (bound/input frequency ratio).
